Experimental data: PubChem BioAssay AID1347383 (Zoeller Lab, School of Medicine, Boston University, 2020)
The source made the active and inactive calls.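 The calls were made as follows: active = cell survival after UV exposure 2 SD above solvent-only control wells at 10 µM, confirmed on one or two repeats; inactive = the rest.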

Experiment: protection of CHO cells from pyrene-fatty acid UV killing, primary screen, phospholipid biosynthesis inhibitor project, ZR-82 cells, Analyticon library, screen 2 (AID 1347383);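 also: survival reflects blocked phospholipid synthesis cutting uptake of the phototoxic fatty acid; compound and fatty acid exposure 3 h then viability read next day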
Conditions: ZR-82 CHO cells, CellTiter Blue, at 10 µM, peroxisome-deficient CHO-K1 variant, with DGAT-1, DGAT-2 and ACAT inhibitors

SMILES	outcome
COC(=O)/C=C(\C)CCC1(C)C(C)CCC2(C)C(C)=CC(=O)CC21 (centres undefined)	inactive
O=C(O)CCC(=O)Cc1ccccc1	inactive
C=C(C)[C@@H]1Cc2cc3c(cc2O1)OC[C@@]1(O)c2ccc(O)cc2O[C@@H]31	inactive
C=CC(=C)CCC1(C)C(C)CC(O)C23C(=CC(OC(C)=O)CC12)C(OC)OC3OC(C)=O (centres undefined)	inactive
CC(C)c1ccc2c(c1)C(=O)CC1C(C)(C(=O)O)CCCC21C (centres undefined)	inactive
CC(C)=CCCC1=CC(=O)OC1O (centres undefined)	inactive
Cc1ccc(C(C)C)c(O)c1	inactive
CC(C(=O)CCCCC(O)C(C)O)C(=O)N1C=CCC1 (centres undefined)	inactive
COc1cc(OC)c2c(c1Cl)O[C@]1(C2=O)C(O)=CC(=O)C[C@H]1C	inactive
COc1ccc(CC(C)C(C)Cc2ccc3c(c2)OCO3)cc1OC (centres undefined)	inactive
OCCc1ccc(O)cc1	inactive
O=C1C(c2[nH]c3ccccc3c2O)=Nc2ccccc21	inactive
C/C=C/C=C/C(CC(=O)O)Nc1ccc(C=O)cc1 (centres undefined)	inactive
OCc1ccccc1O[C@@H]1O[C@H](CO)[C@@H](O)[C@H](O)[C@H]1O	inactive
OC[C@H]1O[C@@H](Oc2ccccc2)[C@H](O)[C@@H](O)[C@@H]1O	inactive
CC1C=CC2CCCCC2C1CCC1CC(O)CC(=O)O1 (centres undefined)	inactive
COC(=O)CC(O)C1OC(c2ccccc2)C(O)C1O (centres undefined)	inactive
COc1c2ccoc2c(OC)c2oc(=O)ccc12	inactive
CCC(O)/C=C1\OC(=O)C2=C1CCC=C2 (centres undefined)	inactive
CCCCCCCC(O)/C=C\C(O)CCC(O)CCCC(=O)O (centres undefined)	inactive

SMILES	outcome
O=C1CC(c2ccc(O)cc2O)Oc2cc(O)cc(O)c21 (centres undefined)	inactive
COc1ccc(CCc2cc(OC)cc(=O)o2)cc1	inactive
O=c1ccc2nccc3c4ccccc4n1c23	inactive
C=C[C@@]1(C)CC[C@@H]([C@H](C)C(=O)CC=C(C)C)O1	inactive
COc1cc(/C=C/c2cc(O)cc(O)c2)ccc1O	inactive
O=C(O)c1cc(O)c2c(c1)C(=O)c1cccc(O)c1C2=O	inactive
Oc1cc(O)c2c(c1)O[C@H](c1ccc(O)c(O)c1)[C@H](O)C2	inactive
Cc1cc(O)c2c3c(c(O)c4c(c13)OC(C)C4(C)C)C(=O)O2 (centres undefined)	inactive
Oc1ccc([C@@H]2Oc3cc(O)cc(O)c3C[C@@H]2O)cc1	inactive
CC(=O)OC1C(O)C2C(C)C3=CC(=O)OC3(O)CC2C2(C)CCCC(C)(CO)C12 (centres undefined)	inactive
CCCCCCOC1OC(COC2OCC(O)C(O)C2O)C(O)C(O)C1O (centres undefined)	inactive
CC(C)=CCc1c(O)cc2oc3cc(C)cc(O)c3c2c1C	inactive
O=c1c(O)c(-c2ccc(O)c(O)c2)oc2cc(O)cc(O)c12	inactive
CCCc1c(C(=O)O)cc2c(c1O)C(=O)c1c(O)cccc1C2=O	inactive
CC(C)(O)c1ccc2c(c1)CCC1C(C)(C(=O)O)CCCC21C (centres undefined)	inactive
OC1CC(c2ccccc2)C(O)C(O)C1c1ccccc1 (centres undefined)	inactive
COc1c(C)c2c(c(O)c1C/C=C(\C)CC/C=C(\C)CCC(=O)O)C(=O)OC2	inactive
O=C1CC(c2ccc(O)cc2)Oc2cc(O)ccc21 (centres undefined)	inactive
CC1CC(=O)C2CC12C(C)(O)CO (centres undefined)	inactive
